# Only a selection was taken, and hits are over-represented in it overall.
# ID4 SMM = binders of human ID4 protein | P47928 | small molecule microarray, Flag-ID4 binding, fluorescence F/B | calls only | 31,000 compounds, 1.2% hits; call rule not given here;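 further: a binder raises fluorescence above local background on the spot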
# Target sequence (P47928 whole entry, looked up): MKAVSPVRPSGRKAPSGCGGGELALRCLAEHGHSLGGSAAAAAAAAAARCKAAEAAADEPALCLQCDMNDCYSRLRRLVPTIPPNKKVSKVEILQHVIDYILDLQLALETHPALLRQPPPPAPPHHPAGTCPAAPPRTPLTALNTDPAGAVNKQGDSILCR
# STK33 inh = inhibitors of human STK33 kinase. Q9BYT3. ADP-Glo luminescence, MBP substrate. inhibition, % at 12.5 µM. 27,000 compounds, 0.44% hits. AID 2322; in the data active means inhibition above about 20%; inconclusive means no clear call, values can overlap the other calls
# NOMO-1 viab = STK33 inhibitor candidate reducing NOMO-1 cell viability | inhibition, % (concentration not given with the values) | 37,000 compounds, 7.5% hits | NOMO-1 AML viability, CellTiter-Glo luminescence, 72 h; in the data active means inhibition above about 80%; inconclusive means no clear call, values can overlap the other calls
# p53 PUMA act = re-activators of the mutant p53 pathway. SW480 PUMA-promoter luciferase, p53 mutant reactivation. activation, % at 9.98 µM. 28,000 compounds, 1.5% hits; in the data active means activation above about 52%; inconclusive means no clear call, values can overlap the other calls
# * = called active by the depositor; i = inactive; ? = inconclusive; . = not tested or not shown.
SMILES,ID4 SMM,STK33 inh,NOMO-1 viab,p53 PUMA act
OC[C@H]1O[C@@H](Oc2c[nH]c3ccc(Br)c(Cl)c23)[C@H](O)[C@@H](O)[C@H]1O,.,3,42,.
COc1cc2c(cc1O)C1Cc3ccc(OC)c(O)c3CN1CC2 (stereo unspecified),i,0,117*,4
N#Cc1cc2c(nc1SCc1ccccc1Br)C1CCN2CC1,i,.,.,-3
CC1(C)CCC[C@]2(C)c3cc(O)c(O)cc3C(=O)CC12 (stereo partly specified),.,0,.,7
COC(=O)CC1=C(C(=O)OC)C2(C(=O)Nc3ccccc32)C(C(=O)OC)=C(N)O1 (stereo unspecified),.,.,16,.
CSc1ncccc1C1=N/C(=C\N(C)C)C(=O)O1,i,.,.,8
COc1cc2c(cc1O)[C@@H]1Cc3ccc(OC)c(O)c3CN1CC2,i,4,108*,1
CCCCC/C=C\C/C=C\C/C=C\C/C=C\CCCC(=O)N[C@H](C)CO,i,.,.,-6
COc1ccc2c(c1O)-c1c3c(cc4c1C(C2)N(C)CC4)OCO3 (stereo unspecified),.,1,.,4
O=c1c2ccccc2[nH]c(=S)n1-c1cc(C(F)(F)F)cc(C(F)(F)F)c1,.,.,4,.
FC(F)(F)c1ccc2c(c1)N(CCCN1CCN(CCCl)CC1)c1ccccc1S2,.,5,99*,11
C=C1C(=O)O[C@@H]2[C@H]3C(=C)[C@@H](O)C[C@H]3C(=C)C[C@@H](O)[C@@H]12,i,?,113*,.
COC[C@H]([C@@H](O)[C@@H](O)C(=O)NCC[C@@H](C)c1nc(/C=C/C[C@H]2OC3(C[C@H](O)[C@H]2C)OC([C@@H](C[C@@H](O)[C@@H](C)[C@@H](O)[C@@H](C)/C=C(C)/C(C)=C/C=C/C(C)=C\C#N)OC)[C@@H](OP(=O)(O)O)C3(C)C)co1)N(C)C (stereo partly specified),i,2,139*,-82
CC[C@@]12CCCN3CC[C@]4(c5cccc(OC)c5N(C(C)=O)[C@@H]4CC1)[C@H]32,.,1,22,.
CO[C@H]1[C@H](O)[C@H](O[C@H]2CC[C@]3(C)C4CC[C@]5(C)[C@H](C6=CC(=O)OC6)CC[C@]5(O)C4CC[C@@H]3C2)O[C@@H](C)[C@@H]1O (stereo partly specified),i,-1,123*,.
CN1CCN(C(=O)CN=[N+]=[N-])CC1,i,.,.,.
C[C@@H]1O[C@@H](OC2CCC3(C)C4CCC5(C)C(C6=CC(=O)OC6)CCC5(O)C4CC[C@H]3C2)[C@H](O)[C@H](O)[C@H]1O (stereo partly specified),i,-2,109*,.
OC12C3C4CC5C6C4C1C6C(C53)N2CCc1cccc(F)c1 (stereo unspecified),i,.,.,-2
COC(=O)[C@@]12C(=O)C(C)C(=O)[C@]1(C)C(C)=C[C@H]1[C@]3(C)CC[C@H](OC(C)=O)C(C)(C)[C@H]3CC[C@@]12C (stereo partly specified),i,-3,17,.
CC(C)c1cc2c(cc1O)[C@@]1(C)C[C@@H](O)CC(C)(C)C1CC2 (stereo partly specified),i,-3,103*,4
CO[C@H]1[C@H](O)[C@@H](O[C@H]2CC[C@]3(C=O)C4CC[C@]5(C)[C@@H](C6=CC(=O)OC6)CC[C@]5(O)C4CC[C@@H]3C2)O[C@@H](C)[C@@H]1O (stereo partly specified),.,2,112*,.
N[C@@H](Cc1ccc(N(CCCl)CCCl)cc1)C(=O)O,.,0,111*,.
CCCN1CCc2cc(O)cc3c2[C@H]1Cc1ccc(O)c(O)c1-3,i,1,109*,13
Cc1cc(O)cc2oc(=O)c3c(O)cc(O)cc3c12,i,74*,42,7
N#CC(C#N)=Cc1ccc(O)c(O)c1,i,0,36,16
SMILES,ID4 SMM,STK33 inh,NOMO-1 viab,p53 PUMA act
C[C@]12CC[C@H]3[C@@H](CC[C@]4(O)C[C@@H](O)CC[C@]34C=O)[C@@]1(O)CC[C@@H]2C1=CC(=O)OC1,i,-1,115*,-61
c1ccc(CC(c2ccccc2)N2CCCCC2)cc1 (stereo unspecified),i,.,.,7
CC[C@@]1(O)C(=O)OCc2c1cc1n(c2=O)-c2cc3ccccc3nc2C1,.,2,143*,.
CC(C)(C)c1cc(C=C(C#N)C#N)cc(C(C)(C)C)c1O,i,13,97*,.
C[C@H](CO)N1C[C@H](C)[C@@H](CN(C)C(=O)Oc2cccc3ccccc23)OCc2cnnn2CCCC1=O,.,2,.,.
O=C1NC(=O)C(=C/C=C/c2ccccc2)C(=O)N1,.,.,113*,.
N#CC(C#N)=NNc1ccc(OC(F)(F)F)cc1,i,5,141*,.
C=CC(C)(C)[C@]12C=C(OC)C(=O)N3/C(=C/c4cnc[nH]4)C(=O)N[C@@]31N(OC)c1ccccc12,i,0,101*,-12
CCOC(=O)C1=NN(c2ccc(C)cc2)C2c3cccc4cccc(c34)C12 (stereo unspecified),.,.,22,.
CCN1C[C@]2(C)CC[C@H](O)[C@@]34C2[C@H](OC)C([C@@H]13)[C@@]1(O)C[C@H](OC)[C@H]2C[C@@H]4[C@@H]1[C@H]2O,i,-2,107*,-13
COc1ccc2c3c1O[C@H]1[C@@H](O)CC=C4[C@@H](C2)N(C)CC[C@]431,i,-3,13,.
CC1CCC/C=C/C2CC(O)CC2C(O)/C=C\C(=O)O1 (stereo unspecified),i,.,.,-89
O=C(O)CCCc1ccc(N(CCCl)CCCl)cc1,.,0,110*,-2
COc1ccc(CC2(CCc3ccncc3)C(=O)NC(=O)N(c3ccc(Cl)cc3)C2=O)cc1OC (stereo unspecified),i,-1,-28,-6
N#C/C(=C\c1ccc(O)cc1)C(=O)O,.,27*,5,.
O=C(NC(=O)c1ccccc1Cl)Nc1ccc2c(c1)S(=O)(=O)C=C2,i,.,.,-2
O=C1c2ccccc2-c2cccc3cccc1c23,i,76*,8,.
CC(C)c1cc2c(cc1O)[C@@]1(C)CCCC(C)(C)[C@@H]1CC2O (stereo partly specified),i,-4,94*,-28
c1ccc2c(c1)cc1ccc3cccc4ccc2c1c34,i,4,28,6
COc1ccc([C@H]2Oc3c(I)c(OC)cc(OC)c3C[C@@H]2O)cc1OC,i,7,22,.
COc1ccc(C[C@H]2NC[C@H](O)[C@H]2OC(C)=O)cc1,i,0,120*,.
C[C@@H]1O[C@@H](O[C@H]2C[C@@H](O)[C@]3(CO)[C@H]4[C@H](O)C[C@]5(C)[C@@H](C6=CC(=O)OC6)CC[C@]5(O)[C@@H]4CC[C@]3(O)C2)[C@H](O)[C@H](O)[C@H]1O,i,-6,119*,.

# Bioassay records from PubChem.
